In paper PMC4081100, “A DNA-binding-site landscape and regulatory network analysis for NAC transcription factors in Arabidopsis thaliana” one finds binding signal data, which are given here for six sequences.

Holding throughout (test): universal protein binding microarray (PBM); transcription factors of Arabidopsis thaliana; high values mean tight binding
The target of one assay is T1, GST-ANAC092(1-176) (Arabidopsis thaliana, UniProt Q9FKA0 1-176).
T1 sequence: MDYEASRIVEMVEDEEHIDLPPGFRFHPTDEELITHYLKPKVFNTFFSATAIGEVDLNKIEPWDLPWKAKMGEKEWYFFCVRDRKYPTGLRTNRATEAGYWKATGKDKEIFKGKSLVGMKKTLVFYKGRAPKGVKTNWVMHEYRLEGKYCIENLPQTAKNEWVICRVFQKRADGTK
Conditions: protein: recombinant; tags: GST; chain copies: 2; dsDNA, one strand shown. In a few lines: (§1)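 Binding is expressed as the normalised enrichment score (E-score). Proteins carrying a GST tag, whether NAC-domain, full-length or DNA-binding-domain forms, were induced in cells, and zinc acetate was added for zinc-finger proteins. After purification on glutathione–Sepharose 4B and quantification by A280 or anti-GST western blot, each was applied in duplicate at 200 to 500 nM final to custom all-10-mer Agilent 4 × 180K arrays made double-stranded by primer extension. Gapped and ungapped 8-mers were scored.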

The target in the next assay is GST-NTL6(1-168) (Arabidopsis thaliana, UniProt Q9SCK6 1-168). Particulars: protein: recombinant; tags: GST; chain copies: 2; dsDNA, one strand shown. In a few lines: as §1
A further assay concerns the target T2, GST-ANAC019 NAC domain (Arabidopsis thaliana, UniProt Q9C932 14-162).
T2 sequence: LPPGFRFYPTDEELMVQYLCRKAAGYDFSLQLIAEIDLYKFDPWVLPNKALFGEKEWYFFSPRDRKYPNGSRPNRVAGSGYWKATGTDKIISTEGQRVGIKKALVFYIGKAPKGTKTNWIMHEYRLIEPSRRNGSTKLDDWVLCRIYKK
Conditions: protein: recombinant; tags: GST; chain copies: 2; dsDNA, one strand shown. The essentials:
as §1

Another assay has as its target T3, GST-ANAC055(1-171) (Arabidopsis thaliana, UniProt Q9LDY8 1-171).
T3 sequence: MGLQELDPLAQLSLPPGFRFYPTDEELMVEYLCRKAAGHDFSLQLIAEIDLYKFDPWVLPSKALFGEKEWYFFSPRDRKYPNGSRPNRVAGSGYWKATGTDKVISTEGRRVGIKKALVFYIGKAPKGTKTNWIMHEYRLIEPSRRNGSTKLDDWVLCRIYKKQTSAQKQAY
Conditions: protein: recombinant; tags: GST; chain copies: 2; dsDNA, one strand shown. The essentials: as §1

The target of the next assay is T4, GST-ATAF1 NAC domain (Arabidopsis thaliana, UniProt Q39013 7-158).
T4 sequence: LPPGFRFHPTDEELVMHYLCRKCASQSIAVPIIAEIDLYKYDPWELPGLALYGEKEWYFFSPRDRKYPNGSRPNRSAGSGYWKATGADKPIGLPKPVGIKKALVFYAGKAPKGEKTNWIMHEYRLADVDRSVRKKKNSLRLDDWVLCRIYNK
Particulars: protein: recombinant; tags: GST; chain copies: 2; dsDNA, one strand shown. The essentials: as §1

The target of assay [1] is T5, GST-ANAC092(1-285) full length (Arabidopsis thaliana, UniProt Q9FKA0 1-285).
T5 sequence: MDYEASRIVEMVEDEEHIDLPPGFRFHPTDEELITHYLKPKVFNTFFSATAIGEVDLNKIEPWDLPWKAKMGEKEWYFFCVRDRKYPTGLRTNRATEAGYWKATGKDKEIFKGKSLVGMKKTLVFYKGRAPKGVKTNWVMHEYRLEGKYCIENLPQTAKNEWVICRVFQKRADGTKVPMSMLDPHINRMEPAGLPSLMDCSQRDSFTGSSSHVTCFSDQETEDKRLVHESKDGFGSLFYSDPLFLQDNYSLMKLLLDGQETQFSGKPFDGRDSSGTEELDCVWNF
Conditions: protein: recombinant; tags: GST; chain copies: 2; dsDNA, one strand shown. In a few lines: as §1

The next assay has as its target T6, GST-NAP(1-166) (Arabidopsis thaliana, UniProt O49255 1-166).
T6 sequence: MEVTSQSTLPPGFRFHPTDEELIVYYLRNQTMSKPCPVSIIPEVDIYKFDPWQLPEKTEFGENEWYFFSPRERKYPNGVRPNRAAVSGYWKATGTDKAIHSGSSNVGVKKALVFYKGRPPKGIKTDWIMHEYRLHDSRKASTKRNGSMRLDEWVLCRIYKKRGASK
Conditions: protein: recombinant; tags: GST; chain copies: 2; dsDNA, one strand shown. In a few lines: as §1

Another assay has as its target T7, GST-NST2(1-184) (Arabidopsis thaliana, UniProt Q9M274 1-184).
T7 sequence: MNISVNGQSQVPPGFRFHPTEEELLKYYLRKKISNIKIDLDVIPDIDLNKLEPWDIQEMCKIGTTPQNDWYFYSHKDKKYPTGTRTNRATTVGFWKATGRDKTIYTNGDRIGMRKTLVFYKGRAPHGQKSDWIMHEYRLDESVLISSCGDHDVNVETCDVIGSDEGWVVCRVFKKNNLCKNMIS
Particulars: protein: recombinant; tags: GST; chain copies: 2; dsDNA, one strand shown. In a few lines: as §1

A further assay has as its target T8, GST-NTL8 NAC domain (Arabidopsis thaliana, UniProt Q9XIN7 14-156).
T8 sequence: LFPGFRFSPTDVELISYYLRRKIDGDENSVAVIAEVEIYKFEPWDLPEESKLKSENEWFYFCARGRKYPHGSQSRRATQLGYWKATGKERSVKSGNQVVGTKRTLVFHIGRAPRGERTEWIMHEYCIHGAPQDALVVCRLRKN
Conditions: protein: recombinant; tags: GST; chain copies: 2; dsDNA, one strand shown. In a few lines: as §1

The target in the next assay is T9, GST-SND1(1-203) (Arabidopsis thaliana, UniProt Q9LPI7 1-203).
T9 sequence: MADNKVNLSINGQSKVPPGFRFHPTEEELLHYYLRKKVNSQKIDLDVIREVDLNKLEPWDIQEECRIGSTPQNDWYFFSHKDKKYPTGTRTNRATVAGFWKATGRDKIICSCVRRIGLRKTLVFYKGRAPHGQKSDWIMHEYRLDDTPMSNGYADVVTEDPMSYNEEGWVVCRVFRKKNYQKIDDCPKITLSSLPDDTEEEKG
Particulars: protein: recombinant; tags: GST; chain copies: 2; dsDNA, one strand shown. In a few lines: as §1

Another assay addresses T10, GST-VND3 NAC domain (Arabidopsis thaliana, UniProt Q9FH59 12-162).
T10 sequence: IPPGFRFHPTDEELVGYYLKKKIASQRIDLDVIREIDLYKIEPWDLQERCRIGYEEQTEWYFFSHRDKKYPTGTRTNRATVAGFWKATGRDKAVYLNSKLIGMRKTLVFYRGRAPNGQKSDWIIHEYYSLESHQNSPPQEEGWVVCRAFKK
Particulars: protein: recombinant; tags: GST; chain copies: 2; dsDNA, one strand shown. The essentials: as §1

The target of the next assay is T11, GST-VND7 NAC domain (Arabidopsis thaliana, UniProt Q9C8W9 9-158).
T11 sequence: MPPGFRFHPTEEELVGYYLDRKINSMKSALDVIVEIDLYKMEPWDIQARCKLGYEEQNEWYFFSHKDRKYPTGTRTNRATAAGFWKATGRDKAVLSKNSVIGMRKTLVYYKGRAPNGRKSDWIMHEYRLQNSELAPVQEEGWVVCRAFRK
Particulars: protein: recombinant; tags: GST; chain copies: 2; dsDNA, one strand shown. The essentials:
as §1

The next assay concerns the target GST-WRKY1(266-371) (Arabidopsis thaliana, UniProt Q9SI37 266-371). Conditions: protein: recombinant; tags: GST; dsDNA, one strand shown. In a few lines:
as §1

Sequence of GST-WRKY1(266-371) (Q9SI37 266-371): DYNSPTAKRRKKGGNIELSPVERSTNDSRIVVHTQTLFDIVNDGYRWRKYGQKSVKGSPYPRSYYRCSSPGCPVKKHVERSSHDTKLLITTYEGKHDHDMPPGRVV
Sequence of GST-NTL6(1-168) (Q9SCK6 1-168): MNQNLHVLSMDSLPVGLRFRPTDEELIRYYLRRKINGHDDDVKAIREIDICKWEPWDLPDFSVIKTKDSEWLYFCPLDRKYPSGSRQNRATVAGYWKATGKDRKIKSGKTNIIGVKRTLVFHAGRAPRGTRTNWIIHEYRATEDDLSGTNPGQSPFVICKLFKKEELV

Consider AGACGCAA, for which the binding signal in the assay with GST-ANAC092(1-176) came out at 0.453 E-score; with GST-NTL6(1-168), 0.0768 E-score; with GST-ANAC019 NAC domain, 0.222 E-score; with GST-ANAC055(1-171) it was 0.246 E-score; with GST-ATAF1 NAC domain, 0.262 E-score; in [1], 0.462 E-score. The binding signal is 0.433 E-score with GST-NAP(1-166); 0.242 E-score in the assay with GST-NST2(1-184); 0.107 E-score in the assay with GST-NTL8 NAC domain; 0.265 E-score with GST-SND1(1-203); 0.295 E-score with GST-VND3 NAC domain; 0.276 E-score in the assay with GST-VND7 NAC domain. Moreover, the binding signal in the assay with GST-WRKY1(266-371) was 0.0554 E-score.

AACGTAAA: the binding signal in the assay with GST-ANAC092(1-176) worked out at 0.254 E-score; with GST-NTL6(1-168), 0.0913 E-score; with GST-ANAC019 NAC domain, 0.175 E-score; in the assay with GST-ANAC055(1-171), 0.241 E-score; with GST-ATAF1 NAC domain, 0.298 E-score; in assay [1], 0.342 E-score. The binding signal in the assay with GST-NAP(1-166) came to 0.24 E-score; with GST-NST2(1-184), 0.36 E-score; in the assay with GST-SND1(1-203), 0.436 E-score; with GST-VND3 NAC domain it was 0.252 E-score; in the assay with GST-VND7 NAC domain, 0.248 E-score; in the assay with GST-WRKY1(266-371), 0.165 E-score.

For the sequence GACGTAAC, the binding signal with GST-ANAC092(1-176) amounted to 0.354 E-score; with GST-NTL6(1-168) it was 0.088 E-score; in the assay with GST-ANAC019 NAC domain it was 0.355 E-score; with GST-ANAC055(1-171), 0.369 E-score; with GST-ATAF1 NAC domain, 0.268 E-score; in assay [1], 0.4 E-score. In addition, the binding signal in the assay with GST-NAP(1-166) was 0.409 E-score; with GST-NST2(1-184), 0.24 E-score; in the assay with GST-NTL8 NAC domain, 0.204 E-score; in the assay with GST-SND1(1-203), 0.392 E-score; with GST-VND3 NAC domain it was 0.367 E-score; with GST-VND7 NAC domain, 0.296 E-score. Further, the binding signal in the assay with GST-WRKY1(266-371) was 0.152 E-score.

Take GATACGTA: the binding signal turned out to be 0.381 E-score with GST-ANAC092(1-176); 0.0687 E-score with GST-NTL6(1-168); 0.428 E-score in the assay with GST-ANAC019 NAC domain; 0.415 E-score with GST-ANAC055(1-171); 0.341 E-score with GST-ATAF1 NAC domain; 0.385 E-score in assay [1]. Moreover, the binding signal with GST-NAP(1-166) came out at 0.458 E-score; with GST-NST2(1-184) it was 0.253 E-score; with GST-SND1(1-203), 0.257 E-score; with GST-VND3 NAC domain, 0.405 E-score; in the assay with GST-VND7 NAC domain, 0.424 E-score; with GST-WRKY1(266-371) it was 0.0663 E-score.

With TTACGGAA, the binding signal came to 0.266 E-score with GST-ANAC092(1-176); 0.151 E-score with GST-NTL6(1-168); 0.455 E-score with GST-ANAC019 NAC domain; 0.402 E-score in the assay with GST-ANAC055(1-171); 0.404 E-score in the assay with GST-ATAF1 NAC domain; 0.354 E-score in [1]. In addition, the binding signal is 0.413 E-score in the assay with GST-NAP(1-166); 0.199 E-score in the assay with GST-NST2(1-184); 0.128 E-score with GST-NTL8 NAC domain; 0.405 E-score with GST-SND1(1-203); 0.442 E-score in the assay with GST-VND3 NAC domain; 0.391 E-score with GST-VND7 NAC domain. Further, the binding signal with GST-WRKY1(266-371) came out at 0.126 E-score.

On to AAGTAAGT, for which the binding signal with GST-ANAC092(1-176) is 0.249 E-score; with GST-NTL6(1-168), 0.412 E-score; with GST-ANAC019 NAC domain, 0.189 E-score; with GST-ANAC055(1-171), 0.164 E-score; with GST-ATAF1 NAC domain, 0.199 E-score; in [1] it was 0.259 E-score. The binding signal in the assay with GST-NAP(1-166) came to 0.135 E-score; in the assay with GST-NST2(1-184) it was 0.181 E-score; with GST-NTL8 NAC domain it was 0.267 E-score; with GST-SND1(1-203), 0.282 E-score; in the assay with GST-VND3 NAC domain it was 0.217 E-score; with GST-VND7 NAC domain it was 0.135 E-score. The binding signal in the assay with GST-WRKY1(266-371) turned out to be 0.2 E-score.
